# Hits are enriched below; roughly 11% of the tested compounds scored in any of these assays.
# AmpC detergent: qHTS Inhibitors of AmpC Beta-Lactamase (assay with detergent); P00811; AmpC hydrolysis of nitrocefin, absorbance 480 nm, 0.01% Triton; Potency, µM (doses to about 114 µM), for the others: at the highest dose activity change, negative = inhibition, actives largely listed as inhibitors; 370,000 compounds, 0.041% hits; AID 485294, 2010;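 also: 0% = no-compound wells and -100% = no-enzyme wells; nearly all actives have a fitted effect of over 25% in size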
# Target sequence (P00811 whole entry, looked up): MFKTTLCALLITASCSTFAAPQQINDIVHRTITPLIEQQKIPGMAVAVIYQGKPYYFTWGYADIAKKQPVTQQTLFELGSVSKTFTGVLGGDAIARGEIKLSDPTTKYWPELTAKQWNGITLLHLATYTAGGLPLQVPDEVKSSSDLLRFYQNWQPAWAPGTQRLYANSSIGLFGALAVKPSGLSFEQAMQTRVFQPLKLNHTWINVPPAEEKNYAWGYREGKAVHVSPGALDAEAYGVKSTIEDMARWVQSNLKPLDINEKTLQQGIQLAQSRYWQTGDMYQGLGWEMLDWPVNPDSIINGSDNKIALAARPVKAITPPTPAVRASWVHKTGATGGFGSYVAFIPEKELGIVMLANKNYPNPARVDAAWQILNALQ
#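 20 mM phosphate pH 7.0 + 0.01% (detergent screen) or 0.0001% Triton X-100; 5.3 nM AmpC reagent; cpd preinc 15 min RT; nitrocefin (800 uM stock) to start; A480 q20 s × 4 min; Activity was normalised to no-enzyme and no-compound control wells.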
# AMA1-RON2 inh: qHTS for Inhibitors of AMA1-RON; Towards Development of Antimalarial Drug Lead: Primary Screen; 360,000 compounds, 0.2% hits; AID 720542, 2013; AlphaScreen AMA1-biotinylated RON2 peptide binding; Potency, µM (series often up to 58.2 µM), for inactives: at the highest dose activity change, negative = inhibition, usual class: inhibitors; Plasmodium falciparum AMA1 (3D7) - RON2 peptide interaction;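 also: 0% = vehicle wells and -100% = peptide control; nearly all actives have a fitted effect of over 45% in size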
#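 AMA1 (3D7) with his tag at 25 nM final met compounds first, then biotinylated RON2 peptide at 25 nM; detection used donor plus acceptor beads, 10 µg/mL apiece, read by AlphaScreen after 30 min at room temperature.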
# HCV inhibitor: qHTS Assay for Inhibitors of Hepatitis C Virus (HCV); Huh7.5.1 HCVcc-Cre infection, luciferase reporter, 44 h; Potency, µM (top dose mostly 41.8 µM), without a hit: top-dose activity change, negative = inhibition, most hits filed as inhibitors; 340,000 compounds, 3.4% hits; AID 651820, 2012
#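 Antiviral activity was scored by luciferase reporter output from cells infected with HCVcc-Cre (~0.5 moi) in presence of compound, 44 h infection period, cells seeded 1,000/well 4 h prior.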
# AmpC no deterg: qHTS Inhibitors of AmpC Beta-Lactamase (assay without detergent). 330,000 compounds, 0.52% hits. Potency, µM (top dose mostly 57.1 µM), without a hit: at the top dose activity change, negative = inhibition, actives largely listed as inhibitors. P00811. AmpC nitrocefin hydrolysis, absorbance 480 nm, 0.0001% Triton;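 also: plate controls were no compound for no effect and no enzyme for full effect; nearly all actives have a fitted effect of over 20% in size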
#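 AmpC (5.3 nM in the dispensed reagent) in 20 mM phosphate pH 7.0 with 0.01% (detergent screen) or 0.0001% Triton X-100 was preincubated with compounds for 15 min at room temperature. Nitrocefin was then added from an 800 uM solution, and hydrolysis was followed at 480 nm.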
# Pf growth 48h: Primary qHTS for delayed death inhibitors of the malarial parasite plastid, 48 hour incubation; 310,000 compounds, 5.9% hits; AID 504832, 2011; Potency, µM (top dose mostly 28.7 µM), for inactives: top-dose activity change, negative = inhibition, most hits filed as inhibitors; P. falciparum luciferase growth in erythrocytes, 48 h
#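 Luciferase-expressing P. falciparum in infected erythrocytes (2% hematocrit, 0.1% parasitemia final) in RPMI 1640/0.5% Albumax were exposed to compound for 48 hours at 37 C, 5% CO2; growth read as luminescence.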
# Pf growth 96h: Primary qHTS for delayed death inhibitors of the malarial parasite plastid, 96 hour incubation. Potency, µM (titrated, usually from 28.7 µM), inactives show top-dose activity change, negative = inhibition, actives largely listed as inhibitors. 320,000 compounds, 6.9% hits. AID 504834, 2011. P. falciparum luciferase reporter growth, 96 h
#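 Plates of compound plus infected erythrocytes (2% hematocrit, 0.05% parasitemia final) incubate 96 hours, 37 C, 5% CO2. Detection reagent added; reduced luminescence from the parasites' luciferase reporter flags inhibition.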
# The depositor's hits bear a star; u = inconclusive; x = no result shown; [ ] = remark or other dose. Calls follow the shape of the dose curve; as a rule, active = well fitted curve in the direction sought with a large enough effect; inconclusive = small, poorly fitted or top-dose-only effect, or another doubt; inactive = no such curve, though single readings can be large; an effect the other way counts as inactive or inconclusive. Unless noted, % is scaled to controls: 0 for no effect and ±100 for the full control effect; potency is read from the fitted curve at half-maximal effect.
SMILES,AmpC detergent,AMA1-RON2 inh,HCV inhibitor,AmpC no deterg,Pf growth 48h,Pf growth 96h
COc1ccc(CN2Cc3cnnn3-c3ccccc3C2c2ccccc2)cc1 (stereo not drawn),x,-1%,1.3µM*,x,x,x
CCN1C(=O)c2ccccc2Sc2ccc(NC(=O)COc3ccc(Cl)cc3)cc21,5%,x,x,x,x,x
CCOc1ccc(NC(=O)Cc2coc3ccc(C)cc23)cc1,12%,x,x,x,x,x
O=C(c1cc(-c2ccccn2)nc2c(Cl)cccc12)N1CCN(S(=O)(=O)c2ccccc2)CC1,-7%,-9%,15%,18%,10µM*,-16%
CCN(CC)CCNC(=O)c1ccc(NC(=O)c2cccc(S(=O)(=O)N3CCc4ccccc43)c2)cc1,-8%,-20%,u,165%,0.74µM*,1µM*
O=C(CSc1nc2cc([N+](=O)[O-])ccc2n1-c1ccccc1)NCc1ccc2c(c1)OCO2,2%,9%,u,-24%,-22%,10µM*
Cc1nc2nc(C)c(CCC(=O)NCc3ccc4c(c3)OCO4)c(C)n2n1,-10%,5%,25%,-10%,-17%,82%
COc1cc(C(=O)Nc2cc3c(cc2C)n(C)c(=O)c(=O)n3C)cc(OC)c1OC,11%,x,x,x,x,x
c1ccc(C2c3ccccc3-n3nncc3CN2CC2CCCCC2)cc1 (stereo not drawn),x,-7%,4%[8.37 µM],x,x,x
CCS(=O)(=O)n1nc(-c2ccco2)nc1NCc1ccc(C(C)C)cc1,-3%,x,x,x,x,x
CC(C)c1ccc(NC(=O)c2ccc3c(c2)CCCN3S(C)(=O)=O)cc1,0%,x,x,x,x,x
COC(=O)c1c(C)cc(O)c(C=O)c1O,x,34%,-18%,x,x,x
CCCCSc1nc2c(cnn2-c2ccc(F)cc2)c(=O)[nH]1,u,-7%,12%,40µM*,19%,3%
COc1ccc(C2C(C#N)=C(N)N(c3sc4c(c3C#N)CCCC4)C3=C2C(=O)CC(C)(C)C3)cc1OC (stereo not drawn),-14%,66%,u,-6%,x,5.2µM*
COc1ccc(-c2cc(C(=O)N3CCCCC3)c3ccccc3n2)cc1OC,-6%,12%,7%,81%,u,u
N/N=C/C(=N\Nc1ccc(Cl)cc1)C(=O)c1ccncc1,-11%,-2%,22µM*,-12%,u,u
S=C(NNc1cccc(Cl)c1)NC1CCCCC1,-1%,6.3µM*,9%,-33%,-24%,u
COC(=O)C1=C(c2ccc(F)cc2F)C[C@@H]2CC[C@H]1N2C(=O)N1CCC(O)(c2ccc(Cl)cc2)CC1,-5%,-5%,u,148%,9.3µM*,u
CC(=O)NCCC(=O)Nc1cc(S(=O)(=O)N2CCOCC2)ccc1N1CCCC1,-14%,-21%,10%,1%,12µM*,0%
